Assay outcomes (PubChem)
YB-1 expression: YB-1 expression inhibition; U2OS, qRT-PCR YB-1 vs CDIP delta delta Cp, 16 h; hits give high values; zero = DMSO, each unit about twofold; delta delta Cp (YB-1 minus CDIP) (no concentration beside the values); 0.37% of 30,000 active;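 active = delta delta Cp rounded down to an integer at or above 3, about 3 SD of DMSO wells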;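 note: higher means less YB-1 transcript or more CDIP transcript relative to DMSO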
ROS inducer: cancer cell ROS induction | U2OS ROS induction, H2DCF-DA fluorescence | ROS induction (% of piperlongumine), % at 10 µM | 2% of 46,000 active; in the data active = ROS induction above about 79%, passing the limit was not always enough
Large screens that a line does not name were inactive. This is a sample that favours compounds with a hit; in the whole collection about 2.3% have one here.

CN(C)C(=O)/C(=C\c1ccccc1)NC(=O)c1ccccc1	none (no result: YB-1 expression)
CCc1ccccc1NC(=O)C(CC)n1nc(C)n2c(cc3cc(C)ccc32)c1=O (stereo not drawn)	none (no result: YB-1 expression)
C[C@@H]1CN([C@@H](C)CO)C(=O)CCCn2nncc2CO[C@H]1CN(C)C(=O)c1ccc2ccn(C)c2c1	ROS inducer 94
C[C@@H]1CN([C@H](C)CO)C(=O)CCCn2nncc2CO[C@@H]1CN(C)C(=O)c1ccc2ccn(C)c2c1	none
C=CCNC(=O)[C@@H]1[C@H]2C(=O)O[C@H](c3ccccc3)[C@H](c3ccccc3)N2[C@H](c2ccc(O)cc2)[C@@]12C(=O)Nc1ccc(C#CC3(O)CCCCCC3)cc12	none
COC(=O)c1ccc(CSc2nncn2N)o1	none (no result: YB-1 expression)
C[C@@H]1CCCCO[C@@H](CN(C)C(=O)Nc2cccc3ccccc23)[C@@H](C)CN([C@H](C)CO)C(=O)c2cc(NS(=O)(=O)c3ccc(Cl)cc3)ccc2O1	ROS inducer 107
O=C1CC(c2ccccc2)OC12CCCCC2 (stereo not drawn)	none (no result: YB-1 expression)
CN(Cc1ccccc1)C(=O)CSc1nc(NCc2ccc(Cl)cc2)c2ccccc2n1	none (no result: YB-1 expression)
COc1ccc(NC(=O)Nc2cc(F)cc(F)c2)cc1OC1CCCC1	none (no result: YB-1 expression)
C[C@@H]1CN([C@H](C)CO)C(=O)c2cccc(NC(=O)c3ccc(-c4nccs4)cc3)c2O[C@H]1CN(C)Cc1ccc(C(=O)O)cc1	none
COc1ccc(OC)c(NC(=O)CSc2nc(-c3ccccc3)nc3c2COC(C)(C)C3)c1	ROS inducer 77 (no result: YB-1 expression)
C=CCNC(=O)[C@H]1[C@@H]2C(=O)O[C@@H](c3ccccc3)[C@@H](c3ccccc3)N2[C@@H](c2ccc(OCCO)cc2)[C@]12C(=O)Nc1ccc(C#CC3(O)CCCCCC3)cc12	none
C[C@@H]1CCCCO[C@@H](CN(C)C(=O)Nc2cccc3ccccc23)[C@@H](C)CN([C@H](C)CO)C(=O)c2cc(NS(=O)(=O)c3ccc(F)cc3)ccc2O1	none
Cc1ccc(S(=O)(=O)Nc2ccc3c(c2)C(=O)N([C@H](C)CO)C[C@H](C)[C@@H](CN(C)Cc2ccc4c(c2)OCO4)OCCCC[C@@H](C)O3)cc1	ROS inducer 95
COc1cc(C(=O)OC[C@@]2(O)CO[C@H](OC3C(CO)OC(OC(C)/C=C/C4(O)C(C)CC(O)CC4(C)C)C(O)C3O)[C@@H]2O)cc(OC)c1O (stereo partly drawn)	YB-1 expression 3.5
CCOC(=O)c1sc2nc(C)nc(N3CCC(C)CC3)c2c1C	none (no result: YB-1 expression)
CCn1c(C(=O)N2CCCC(C(=O)N3CCN(c4cccc(C)c4C)CC3)C2)cc2sccc21 (stereo not drawn)	none (no result: YB-1 expression)
C=C(CO)C(=O)O[C@H]1CC(=C)[C@@H]2CC(=O)[C@H](C)[C@@H]2[C@H]2OC(=O)C(=C)[C@@H]21	ROS inducer 122
COC(=O)c1c(NC(=O)C2CC(=O)NN2Cc2ccccc2)sc2c1CCC2 (stereo not drawn)	ROS inducer 149 (no result: YB-1 expression)
CCCCN1C(C)=NC(C(F)(F)F)(C(F)(F)F)C2=C1CC(C)(C)CC2=O	ROS inducer 120
C[C@H](CO)N1C[C@H](C)[C@H](CN(C)Cc2ccc(Cl)c(Cl)c2)Oc2ccc(NC(=O)C3CC3)cc2CC1=O	none
Cn1c(C(=O)NCCN2CCCCCC2)cc2sccc21	none (no result: YB-1 expression)
CC1CCCC(NC(=O)c2ccc3c(SCC(=O)O)c4c(nc3c2)CCC4)C1C (stereo not drawn)	none (no result: YB-1 expression)
O=C(O)CCC(=O)Nc1ccc2c(c1)C(=O)NC2=O	none (no result: YB-1 expression)
COc1cc2c(cc1OC)C(C)N(C(=O)c1nn(-c3ccccc3)nc1C)CC2 (stereo not drawn)	none (no result: YB-1 expression)
C[C@@H]1CN([C@H](C)CO)C(=O)c2cccc(NC(=O)c3ccc(-c4nccs4)cc3)c2O[C@H]1CN(C)Cc1ccc(C(F)(F)F)cc1	ROS inducer 105
C[C@H](CO)N1C[C@H](C)[C@H](CN(C)C(=O)Nc2ccc3c(c2)OCO3)Oc2ncc(/C=C/c3ccccc3)cc2C1=O	ROS inducer 119.8
COc1ccc([Si](C)(C)[C@H]2[C@H](CCO)O[C@@]3(C(=O)N(Cc4cccc(NC(=O)[C@H](C)O)c4)c4ccccc43)[C@@H]2C)cc1	none
CCOC(=O)c1cnc2c(C(F)(F)F)cccc2c1NCCCN1CCOCC1	ROS inducer 113 (no result: YB-1 expression)
CCc1ccc2nc(N3CCC(C(=O)NC4CCCCC4)CC3)sc2c1	none (no result: YB-1 expression)
CCOC(=O)CN1C(=O)S/C(=C\c2ccccc2OCc2ccccc2F)C1=O	ROS inducer 103 (no result: YB-1 expression)
C[C@@H]1CN([C@@H](C)CO)C(=O)Cc2cc(NC(=O)CCC(F)(F)F)ccc2O[C@@H]1CN(C)Cc1ccc(Cl)c(Cl)c1	none
CCOC(=O)c1ccc(Nc2nnc(CSc3nc(C)cc(C)n3)s2)cc1	none (no result: YB-1 expression)
O=C(O)c1cccc(S(=O)(=O)NCC2CCCO2)c1 (stereo not drawn)	none (no result: YB-1 expression)
O=C(Nc1cccc2ccccc12)C(Cc1ccccc1)N1C(=O)C2C3CCC(C3)C2C1=O (stereo not drawn)	none (no result: YB-1 expression)
CCOC(=O)CCCn1c(=O)c2cccn2c2ccccc21	none (no result: YB-1 expression)
CC1(C)CC(=O)C2=C(C1)N(Cc1ccco1)C(=O)NC2(C(F)(F)F)C(F)(F)F	none
C[C@@H]1CN([C@H](C)CO)C(=O)c2cc(NC(=O)Cc3ccccc3)ccc2O[C@H]1CN(C)Cc1ccc(-c2ccccc2)cc1	ROS inducer 100
COc1ccc(NC(=O)Nc2ccc3c(c2)CC(=O)N([C@@H](C)CO)C[C@H](C)[C@H](CN(C)S(=O)(=O)c2cn(C)cn2)O3)cc1	none
C=CCn1c(=O)c2c(C)c(C)sc2n2c(Nc3ccc(C(=O)OCC)cc3)nnc12	ROS inducer 194
Cc1ccc(Cn2c(C(=O)NCc3ccccc3)cc3sccc32)cc1	none (no result: YB-1 expression)
O=C(O)CCC(=O)Nc1ccc(Cc2ccncc2)cc1	YB-1 expression 8.6
Cc1ccc(Cl)cc1N1CCN(C(=O)CN2C(=O)COc3ccc(C(C)(C)C)cc32)CC1	none (no result: YB-1 expression)
O=C(NCc1ccccc1)C1CCCN(S(=O)(=O)N2CCCCCC2)C1 (stereo not drawn)	none (no result: YB-1 expression)
C[C@H]1CN([C@@H](C)CO)C(=O)Cc2cc(NS(=O)(=O)c3ccc(Cl)cc3)ccc2O[C@@H]1CN(C)S(=O)(=O)c1ccc(Cl)cc1	ROS inducer 84
CCS(=O)(=O)CCSc1nc(-c2ccccc2)cc(-c2ccccc2)c1C#N	ROS inducer 98 (no result: YB-1 expression)
C=CCNC(=O)[C@@H]1[C@H]2C(=O)O[C@H](c3ccccc3)[C@H](c3ccccc3)N2[C@H](c2ccccc2OCCO)[C@@]12C(=O)N(C(=O)OCCOC)c1ccc(C#CC3(O)CCCCCC3)cc12	ROS inducer 98
CSCCC(C(=O)O)N1C(=O)/C(=C/c2cccnc2)SC1=S (stereo not drawn)	none (no result: YB-1 expression)
